TRHR PAM: qHTS for Small Molecule Agonists and Allosteric Enhancers of Human TRH Receptor: Primary Screen for Enhancers; Thyrotropin-releasing hormone receptor (Homo sapiens), P34981; enhancement, % at 2 µM; TRHR cells, fluo-8 calcium fluorescence, EC20 TRH enhancement; AID 493056, 2011; hit rate 0.66% among 360,000; in the data active = enhancement above about 30%
Target sequence (P34981 whole entry, looked up): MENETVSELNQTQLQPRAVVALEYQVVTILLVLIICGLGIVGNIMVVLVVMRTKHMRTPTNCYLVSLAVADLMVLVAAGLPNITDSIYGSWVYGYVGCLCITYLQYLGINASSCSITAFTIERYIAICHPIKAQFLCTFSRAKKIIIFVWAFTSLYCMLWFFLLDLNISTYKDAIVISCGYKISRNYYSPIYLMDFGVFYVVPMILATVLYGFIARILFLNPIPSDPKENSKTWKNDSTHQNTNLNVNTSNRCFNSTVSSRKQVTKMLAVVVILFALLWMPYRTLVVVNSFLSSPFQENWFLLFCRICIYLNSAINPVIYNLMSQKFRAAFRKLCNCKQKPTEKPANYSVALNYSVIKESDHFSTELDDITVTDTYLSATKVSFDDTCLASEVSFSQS
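TRHR-expressing cells loaded with fluo-8 calcium dye were read kinetically (ex 480/em 530) during compound addition, then stimulated with an EC20 of TRH (10 nM final). Enhancement of the Gq-mediated intracellular calcium response was scored.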
D1 antag: Antagonist of Human D 1 Dopamine Receptor: qHTS; D(1A) dopamine receptor (Homo sapiens), P21728; HEK293 TREx D1 cells, calcium flux, dopamine EC80; stronger effect = lower value; activity change, negative = inhibition, % at 10 µM; hit rate 3.2% among 360,000; AID 504652, 2011; in the data active = activity change below about -30%
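Allosteric or orthosteric antagonism assessed as attenuation of the calcium response to EC80 dopamine, added 180 s after compound, in induced HEK293 Trex D1 cells loaded with no-wash calcium dye.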
TRHR ag: qHTS for Small Molecule Agonists and Allosteric Enhancers of Human TRH Receptor: Primary Screen for Agonists; Thyrotropin-releasing hormone receptor (Homo sapiens), P34981; TRHR cells, calcium flux fluo-8, FDSS agonist mode; activation, % at 2 µM; hit rate 0.18% among 360,000; AID 493084, 2011
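TRHR-expressing cells loaded with fluo-8 calcium dye; 23 nL library compound pin-transferred, kinetic FDSS fluorescence (Ex 480/Em 530) recorded about 180 s for agonist-induced calcium release, before a 10 nM TRH EC20 addition for potentiator mode.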
D1 agonist: Allosteric Agonists of the Human D1 Dopamine Receptor: qHTS | D(1A) dopamine receptor (Homo sapiens), P21728 | HEK293 T-REx D1 cells, calcium flux, agonist mode | activation, % at 2 µM | hit rate 1% among 360,000 | AID 504660, 2011
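Inducible HEK293 T-REx D1 cells, force-coupled to calcium signalling, were plated at 4000 cells/well with tetracycline and held overnight at 30 C. After no-wash calcium dye loading, compound-evoked calcium rise over 180 s flagged agonists.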
D1 PAM: Potentiators of Human D1 Dopamine Receptor: qHTS. hit rate 0.036% among 360,000. AID 504651, 2011. potentiation, % at 10 µM. HEK293 TREx D1 cells, calcium flux, dopamine EC20 potentiation. D(1A) dopamine receptor (Homo sapiens), P21728; in the data active = potentiation above about 30%
Large screens that a line does not name were inactive; ! = not confirmed by another sample. Rows were chosen to be rich in hits. Some 4.6% of all compounds tested hit in one or more screens of this group. Cut-off read from the data, not from the text of the source, unless noted: active = activation above about 30%; inactive = the rest.

O=C(Nc1ccc(Cl)cc1Cl)c1cc(S(=O)(=O)NCc2ccc3c(c2)OCO3)ccc1F	none
CC(CC(=O)O)CC(=O)Nc1ccccc1C(=O)O (centres undefined)	D1 antag -30
Cc1cccc(NC(=O)C2CCCN(S(=O)(=O)c3c(C)n[nH]c3C)C2)c1 (centres undefined)	none
COc1ccccc1CNC(=O)C(=O)NCC(c1ccco1)S(=O)(=O)c1cccs1 (centres undefined)	none (no result: D1 antag)
Fc1ccccc1Nc1nc2ccccc2n2nnnc12	none
Cc1cc(NC(=O)c2c(Cl)c(C)nn2C)no1	none
CC(C1CC2CCC1C2)n1c(COc2ccccc2F)nnc1SCC(N)=O (centres undefined)	D1 agonist 89
COc1cc(NC(=O)CCn2cnc3ccccc3c2=O)cc(OC)c1	none
CC(C)CNC(=O)c1ccccc1NC(=O)c1ccc(CSc2ccccc2)cc1	D1 agonist 32.2
CCOC(=O)C1CCN(CCC(=O)Nc2ccc(Br)c(C)c2)CC1	D1 agonist 136!
O=C(NCc1ccc(F)cc1)c1cccc2c1C(=O)c1ccc(N3CCOCC3)cc1S2(=O)=O	D1 agonist 42 (no result: D1 antag)
CCCN(CCC)CCCNC(=O)c1cc2cc3ccc(Cl)cc3nc2o1	TRHR PAM 40
CCC(=O)N1CCc2cc(Br)cc(S(=O)(=O)N3CCCC(C(=O)Nc4ccc(C(C)C)cc4)C3)c21 (centres undefined)	none
O=C(Nc1nnc(-c2ccccc2)o1)Nc1ccc(F)cc1F	D1 antag -31
COc1ccc(C(=O)/C(C#N)=N/Nc2ccc([N+](=O)[O-])cc2)cc1	D1 antag -38.8
COc1ccc(Cl)cc1-n1nnc(-c2nc(-c3ccccc3)no2)c1C	D1 antag -57
O=S(=O)(NCCSc1nc2ccccc2o1)c1ccccc1	D1 antag -33
COc1ccc(C(CNC(=O)c2cccc(S(=O)(=O)Nc3ccccc3OC)c2)N2CCCC2)cc1 (centres undefined)	none
c1ccc(CNCc2nnc(-c3cc4ccccc4[nH]3)o2)cc1	none
O=C(OCc1ccc(Br)cc1)c1cccnc1Cl	none
CNc1nc(-c2ccc(S(=O)(=O)N3CCCCC3)cc2)cs1	D1 antag -33.3
N#Cc1ccc(S(=O)(=O)N2CCN(Cc3cccs3)CC2)cc1	D1 antag -63.6
CCc1cccc(NC(=O)CN2c3ccccc3S(=O)(=O)c3ccccc32)c1	none
COc1ccc(NC(=O)C2(S(=O)(=O)c3ccc(C)cc3)CC2)c(OC)c1	none
Cc1cc(=O)[nH]c2nnc(SCCC(C)C)n12	none (no result: D1 antag)
CN1CCN(C(=O)c2cc(Cl)ccc2NC(=O)c2ccc(Cl)cc2Cl)CC1	D1 antag -31
O=c1c2oc3ccccc3c2n(Cc2ccc(Cl)cc2)c(=O)n1Cc1ccco1	none
COc1ccc(N2CCN(C(=O)c3ccccc3)CC2)c([N+](=O)[O-])c1	none
O=C(CCl)Nc1ccccc1C(=O)NCc1ccccc1	TRHR PAM 34
COc1ccc(OC)c(NC(=O)c2ccc(Cl)cc2)c1	D1 antag -36
CCc1nc(C)c(C#N)c2cc(OC)c(OC)cc12	D1 antag -33.6
Cc1sc(NC(=O)C2CCCCC2C(=O)O)c(C(N)=O)c1-c1ccccc1 (centres undefined)	none
O=C(CCCCn1c(=O)c2ccccc2n(CC(=O)Nc2ccc(F)cc2F)c1=O)NCCc1ccccc1	D1 antag -38.3
COc1ccc(NC(=O)Nc2ccc3c(c2)CCC3)c(OC)c1	none (no result: D1 antag)
COc1ccc(C(OC(=O)c2ccco2)C(=O)NC(C)(C)C)cc1 (centres undefined)	none
CCOC(=O)C1C(=O)C=C(/C=C/c2ccc(N(C)C)cc2)CC1c1ccccc1 (centres undefined)	TRHR ag 73.1, D1 agonist 229.7
CCC(C)NC(=O)CSc1nc2ccccc2c(=O)n1Cc1ccc(OC)cc1 (centres undefined)	TRHR PAM 31.8
Cc1noc(C)c1C(=O)OCC(=O)c1cc(C)n(Cc2ccccc2Cl)c1C	D1 antag -38
Cc1nc(NCc2ccccc2)c2cc[nH]c2n1	D1 antag -34
Cc1ccc(N(CC(=O)Nc2ccc(Br)c(C)c2)S(=O)(=O)c2cccs2)cc1	D1 antag -52
CCC(CC)NC(=O)CSc1ccc(S(=O)(=O)N2CCCCC2)cn1	none
Cc1c(C(=O)N(C)C)sc2c1c(=O)n(-c1ccc(Cl)c(Cl)c1)c(=O)n2Cc1ccc(F)cc1	none
COc1ccccc1-c1nc2cc(NC(=O)c3ccccc3Cl)ccc2o1	none
O=C(Nc1ccnn1C1CCN(Cc2ccc3nonc3c2)CC1)c1cccc(F)c1	D1 antag -38.7
COc1ccc(-c2cn3c(n2)sc2cc(C(=O)NCC(C)c4ccccc4)ccc23)cc1 (centres undefined)	none
CCOC(=O)c1c(C)[nH]c(C)c1S(=O)(=O)N1CCC(C(=O)N2CCN(c3ccccc3)CC2)CC1	none
S=c1[nH]nc(-c2ccc3ccccc3n2)n1-c1cc(Cl)cc(Cl)c1	D1 agonist 41
CCOC(=O)c1ccc(N=c2sc(C(=O)OC)cc(=O)n2CCCN2CCOCC2)cc1	D1 antag -40!
Cc1ccc(Nc2nc(-c3c(C)nc4ccccn34)cs2)cc1	D1 antag -48
CC(C)c1ccc(N(CC(=O)O)S(=O)(=O)c2ccc3[nH]c(=O)c(=O)[nH]c3c2)cc1	none
CN1CCN(NC(=S)Nc2ccc(Oc3ccccc3)cc2)CC1	D1 agonist 36.4
Oc1ccccc1-c1nc(NCc2ccco2)c2ccccc2n1	none
Cc1ccc(CNC(=O)Cn2ccn(-c3cccc(Cl)c3)c(=O)c2=O)cc1	none
CN1CCN(c2ccc(Cl)cc2NC(=O)c2ccc([N+](=O)[O-])cc2)CC1	D1 antag -85
COc1ccc(CNC(=O)C2CCN(S(=O)(=O)c3ccc(C)cc3)CC2)cc1	none
CCc1cccc(NS(=O)(=O)c2ccc(-n3cccn3)cc2)c1	none
Cc1cc(C(=O)Nc2c(C)nn(Cc3ccc(F)cc3)c2C)on1	none (no result: D1 PAM)
CCCCN(CC)C(=O)CSc1nc2ccccc2c(=O)n1Cc1ccco1	none
FC(F)(F)c1cc(-c2ccco2)nc(NCc2ccccc2)n1	none

Screens (PubChem BioAssay)
